# Test results published in PubChem BioAssay (Tox21).
# Values without a mark were called inactive. Inconclusive results are not listed. Where a call stands in place of a potency, no number is given. Calls of active or inactive are those of the source. Unless noted, calls follow the shape of the dose curve; as a rule, active = well fitted curve in the direction sought with a large enough effect in the repeat runs; inconclusive = weak or mixed curves; inactive = no such curve, though single readings can be large; an effect the other way counts as inactive or inconclusive.
# How the values were obtained:
# [1] = molecular target: Thyrotropin receptor (Homo sapiens) (UniProt P16473); assay: qHTS assay to identify small molecule agonists of the thyroid stimulating hormone receptor (TSHR) signaling pathway (AID 1224843; calls by dose curve; also: nearly all actives have a fitted effect of over 45% in size)
# Chain of Thyrotropin receptor (Homo sapiens) (P16473 whole entry, looked up): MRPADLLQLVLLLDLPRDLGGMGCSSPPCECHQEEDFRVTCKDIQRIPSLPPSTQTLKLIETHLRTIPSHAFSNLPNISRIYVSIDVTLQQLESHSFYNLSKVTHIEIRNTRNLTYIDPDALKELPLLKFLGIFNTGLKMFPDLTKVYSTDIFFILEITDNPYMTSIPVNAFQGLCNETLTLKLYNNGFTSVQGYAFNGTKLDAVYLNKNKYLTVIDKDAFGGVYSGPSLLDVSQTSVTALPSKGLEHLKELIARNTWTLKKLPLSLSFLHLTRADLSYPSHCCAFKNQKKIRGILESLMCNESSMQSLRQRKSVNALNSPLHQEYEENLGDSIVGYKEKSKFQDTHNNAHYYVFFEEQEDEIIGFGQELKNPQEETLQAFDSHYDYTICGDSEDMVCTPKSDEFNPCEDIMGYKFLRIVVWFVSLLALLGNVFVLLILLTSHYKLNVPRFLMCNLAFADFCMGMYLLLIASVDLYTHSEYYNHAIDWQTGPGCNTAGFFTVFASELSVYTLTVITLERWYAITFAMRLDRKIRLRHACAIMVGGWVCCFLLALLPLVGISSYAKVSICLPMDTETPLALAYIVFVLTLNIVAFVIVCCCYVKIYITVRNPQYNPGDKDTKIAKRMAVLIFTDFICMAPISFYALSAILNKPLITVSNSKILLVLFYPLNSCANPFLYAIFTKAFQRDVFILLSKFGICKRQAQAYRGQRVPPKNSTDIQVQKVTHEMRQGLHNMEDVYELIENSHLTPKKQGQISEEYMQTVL
# Method in brief: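 TSHR-expressing HEK293 cells (800 per well) were exposed to compounds for 30 min at room temperature. cAMP was then detected by HTRF competition with cAMP-d2 and anti-cAMP cryptate, read after 1 h at room temperature. Fifteen concentrations, triplicate.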
# [2] = qHTS assay to identify small molecule agonists of the hypoxia (HIF-1) signaling pathway - cell viability counter screen (AID 1224844; calls by dose curve; also: nearly all actives have a fitted effect of over 50% in size)
# Method in brief: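 ME-180 HRE-bla cells, 2,000/well, 0.5% dialyzed FBS; 5 hr settle, 17 hr compound at 37C/5% CO2; CCF4-AM reporter read first, then CellTiter-Glo luminescence after 30 min RT.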
# [3] = qHTS assay to identify small molecule agonists of H2AX (AID 1224845; active = well fitted activation curve with a large enough effect in the signal ratio in the repeat runs, not every such curve was filed as active; the % refers to the signal ratio)
# Method in brief: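 Wild-type CHO-K1 cells plated overnight, then exposed 3 hr at 37C to compounds at 15 concentrations (0.76% DMSO). Lysed, then HTRF anti-pH2AX(S139)-cryptate/anti-H2AX-d2 detection after 24 hr at room temperature; emissions 665 and 620 nm.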
# [4] = qHTS assay to identify small molecule agonists of the hypoxia (HIF-1) signaling pathway (AID 1224846; active = well fitted activation curve with a large enough effect in the signal ratio in the repeat runs, not every such curve was filed as active; the % refers to the signal ratio)
# Method in brief: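 Cell line: CellSensor HRE-bla ME-180; 2,000 cells/well; 0.5% dialyzed FBS; 5 h preincubation; DMSO compound pin transfer; 17 h, 37C, 5% CO2; CCF4-AM added; bla FRET signal scored for activation.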
# [5] = qHTS assay to identify small molecule agonists of H2AX - cell viability counter screen (AID 1224847; calls by dose curve; also: top concentration of the series differs between compounds; nearly all actives have a fitted effect of over 30% in size)
# Method in brief: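 Wild-type CHO-K1 cells (10% FBS medium) were plated overnight at 37C, exposed to compounds at 15 concentrations for 3 hr at 37C (0.76% DMSO final), and viability was read as CellTiter-Glo luminescence after 30 min at room temperature.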
# [6] = qHTS assay to identify small molecule antagonists of the estrogen related receptor (ERR) signaling pathway from Tox21 library (AID 1224848); also: nearly all actives have a fitted effect of over 50% in size
# Method in brief: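 Cells: ERR line, 2,000/well; 6 h preincubation 37 C/5% CO2. Cpd in DMSO via pin tool; 18 h, 37 C. ONE-Glo, 30 min RT, luminescence.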
# [7] = qHTS assay to identify small molecule agonists of the estrogen related receptor (ERR) signaling pathway from Tox21 library (AID 1224849; calls by dose curve; also: nearly all actives have a fitted effect of over 15% in size); details: ERR reporter cell line, ONE-Glo luciferase, 18 h; at 92.4 µM (top of the series) unless noted
# Method in brief: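 ERR cells, 6 h pre-incubation 37 C/5% CO2; cpd in DMSO pinned; 18 h 37 C; ONE-Glo added, 30 min RT; luminescence read. Agonist mode, qHTS.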
# [8] = qHTS RealTime-Glo MT Cell Viability Assay in HepG2 cells - 24 hour (AID 1224867); also: nearly all actives have a fitted effect of over 50% in size
# Method in brief: (§1)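 Cell number in HepG2 cultures estimated from NanoLuc luminescence generated by metabolic reduction of a prosubstrate by living cells. The homogeneous, nonlytic format allowed repeated reads at 0, 8, 16, 24, 32 and 40 h of compound exposure.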
# [9] = qHTS RealTime-Glo MT Cell Viability Assay in HEK293 cells - 32 hour (AID 1224868); also: top concentration of the series differs between compounds; nearly all actives have a fitted effect of over 50% in size
# Method in brief: (§2)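 Homogeneous bioluminescent viability format in HEK293 cells (600 cells/well). Following 5 h at 37 C/5% CO2, 23 nL compound was pintooled; the signal was measured repeatedly during 40 h incubation.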
# [10] = A CellTox Green Cytotoxicity Assay to monitor cytotoxicity in HEK293 cells - 0 hour (AID 1224869); also: nearly all actives have a fitted effect of over 50% in size
# Method in brief: (§3)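 Nonlytic real-time cytotoxicity: HEK293 + CellTox Green reagent plated, 5 h preincubation, pintool compound addition (23 nL in DMSO), 37 C for 40 h, fluorescence measured at successive time points.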
# [11] = qHTS RealTime-Glo MT Cell Viability Assay in HepG2 cells - 40 hour (AID 1224870); also: nearly all actives have a fitted effect of over 50% in size
# Method in brief: (§4)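 HepG2 cells mixed with RealTime-Glo MT reagents (NanoLuc plus cell-permeant prosubstrate) were seeded at 600 cells/well, incubated 5 h at 37 C/5% CO2, then pinned with compounds in DMSO; nonlytic luminescence tracked viability during 40 h treatment.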
# [12] = qHTS RealTime-Glo MT Cell Viability Assay in HEK293 cells - 16 hour (AID 1224872)
# Method in brief: as §2
# [13] = qHTS RealTime-Glo MT Cell Viability Assay in HepG2 cells - 8 hour (AID 1224873); also: nearly all actives have a fitted effect of over 55% in size
# Method in brief: as §4
# [14] = qHTS RealTime-Glo MT Cell Viability Assay in HEK293 cells - 40 hour (AID 1224874); details: RealTime-Glo luminescence; max response: active compounds read low; also: nearly all actives have a fitted effect of over 50% in size
# Method in brief: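 Cells were seeded together with NanoLuc luciferase and a prosubstrate that viable cells reduce to a luciferase substrate. After a 5 h incubation at 37 C/5% CO2, compounds were added and luminescence was measured repeatedly during 40 h of treatment.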
# [15] = A CellTox Green Cytotoxicity Assay to monitor cytotoxicity in HEK293 cells - 24 hour (AID 1224875); also: nearly all actives have a fitted effect of over 45% in size
# Method in brief: as §3
# [16] = A CellTox Green Cytotoxicity Assay to monitor cytotoxicity in HepG2 cells - 16 hour (AID 1224876); also: nearly all actives have a fitted effect of over 45% in size
# Method in brief: (§5)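 Read-out is fluorescence of a cyanine dye excluded from live cells that stains DNA of dead HepG2 cells, with signal proportional to cytotoxicity. Plates were read at 0, 8, 16, 24, 32 and 40 h after compound addition.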
# [17] = qHTS RealTime-Glo MT Cell Viability Assay in HepG2 cells - 32 hour (AID 1224877); also: nearly all actives have a fitted effect of over 55% in size
# Method in brief: as §1
# [18] = A CellTox Green Cytotoxicity Assay to monitor cytotoxicity in HepG2 cells - 24 hour (AID 1224878); also: nearly all actives have a fitted effect of over 45% in size
# Method in brief: as §5
# [19] = A CellTox Green Cytotoxicity Assay to monitor cytotoxicity in HepG2 cells - 40 hour (AID 1224879); also: nearly all actives have a fitted effect of over 40% in size
# Method in brief: as §5
# [20] = A CellTox Green Cytotoxicity Assay to monitor cytotoxicity in HEK293 cells - 40 hour (AID 1224871); also: nearly all actives have a fitted effect of over 45% in size
# Method in brief: as §3
structure (smiles),measurement,setting,value
O=C(O)c1ccccc1Nc1cc(Cl)ccc1C(=O)O,activation,[1],-5.91% [at 19 µM]
same,"activity change, negative = cytotoxicity",[2],5.17% [at 15.8 µM]
same,activation (H2AX phosphorylation),[3],5.25% [at 31.6 µM]
same,activation,[4],-1.19% [at 15.8 µM]
same,"activity change, negative = cytotoxicity",[5],9.56% [at 31.6 µM]
same,"activity, negative = inhibition",[6],-10.4% [at 19 µM]
same,"activity change, positive = activation",[7],-5.59% [at 19 µM]
same,"activity change, negative = cytotoxicity",[8],-0.715% [at 15.8 µM]
same,"activity change, negative = cytotoxic",[9],3.41% [at 15.8 µM]
same,cytotoxicity,[10],1.27% [at 15.8 µM]
same,"activity change, negative = cytotoxic",[11],-5.11% [at 15.8 µM]
same,"activity change, negative = cytotoxicity",[12],1.77% [at 15.8 µM]
same,"viability change, negative = cytotoxic",[13],0.891% [at 15.8 µM]
same,max response,[14],2.59%
same,activity change,[15],"-4.95% [at 15.8 µM, active compounds read high]"
same,cytotoxicity increase,[16],1.42% [at 15.8 µM]
same,"activity change, negative = cytotoxic",[17],-8.29% [at 15.8 µM]
same,cytotoxicity,[18],9.31% [at 15.8 µM]
same,cytotoxicity increase,[19],28.2% [at 15.8 µM]
CCCCNCCCC,Potency,[1],inactive
same,Potency,[2],inactive
same,Potency,[3],inactive
same,outcome,[4],inactive
same,Potency,[5],inactive
same,Potency,[6],inactive
same,"activity change, positive = activation",[7],0.877%
same,Potency,[8],inactive
same,Potency,[9],inactive
same,Potency,[10],inactive
same,Potency,[11],inactive
same,Potency,[20],inactive
same,Potency,[12],inactive
same,outcome,[13],inactive
same,max response,[14],1.62%
same,Potency,[15],inactive
same,Potency,[16],inactive
same,Potency,[17],inactive
same,Potency,[18],inactive
same,Potency,[19],inactive
CCCNC(C)(C)COC(=O)c1ccccc1,Potency,[1],inactive
same,Potency,[2],inactive
same,Potency,[3],inactive
same,outcome,[4],inactive
same,Potency,[5],inactive
same,Potency,[6],inactive
same,"activity change, positive = activation",[7],5.73% [at 42.5 µM]
same,Potency,[8],inactive
same,Potency,[9],inactive
same,Potency,[10],inactive
same,Potency,[11],inactive
same,Potency,[12],inactive
same,outcome,[13],inactive
same,max response,[14],2.27%
same,Potency,[15],inactive
same,Potency,[16],inactive
same,Potency,[17],inactive
same,Potency,[18],inactive
same,Potency,[19],inactive
Cc1ccc([N+](=O)[O-])c(N)c1,Potency,[1],inactive
same,Potency,[2],inactive
same,Potency,[3],inactive
same,outcome,[4],inactive
same,Potency,[5],inactive
same,Potency,[6],inactive
same,"activity change, positive = activation",[7],-10.6%
same,Potency,[8],inactive
same,Potency,[9],inactive
same,Potency,[10],inactive
same,Potency,[11],inactive
same,Potency,[20],inactive
same,Potency,[12],inactive
same,outcome,[13],inactive
same,max response,[14],-1.42%
same,Potency,[15],inactive
same,Potency,[16],inactive
same,Potency,[17],inactive
same,Potency,[18],inactive
same,Potency,[19],inactive
FC(F)(F)c1ccccc1,Potency,[1],inactive
same,Potency,[2],inactive
same,Potency,[3],inactive
same,outcome,[4],inactive
same,Potency,[5],inactive
same,Potency,[6],inactive
same,"activity change, positive = activation",[7],2.08%
same,Potency,[8],inactive
same,Potency,[9],inactive
same,Potency,[11],inactive
same,Potency,[20],inactive
same,Potency,[12],inactive
same,outcome,[13],inactive
same,max response,[14],11.8%
same,Potency,[15],inactive
same,Potency,[16],inactive
same,Potency,[17],inactive
same,Potency,[18],inactive
same,Potency,[19],inactive
Cc1ccc([N+](=O)[O-])cc1Cl,Potency,[1],inactive
same,Potency,[2],inactive
same,Potency,[3],inactive
same,outcome,[4],inactive
same,Potency,[5],inactive
same,Potency,[6],inactive
same,"activity change, positive = activation",[7],14.6% (active)
same,Potency,[8],inactive
same,Potency,[9],inactive
same,Potency,[10],inactive
same,Potency,[11],inactive
same,Potency,[12],inactive
same,outcome,[13],inactive
same,max response,[14],0.878%
same,Potency,[15],inactive
same,Potency,[16],inactive
same,Potency,[17],inactive
same,Potency,[18],inactive
same,Potency,[19],inactive
